According to PubChem BioAssay (NCATS):
Inconclusive results are not listed. Unless noted, calls follow the shape of the dose curve; as a rule, active = well fitted curve in either direction with a large enough effect (not every such curve was filed as active); inconclusive = small, poorly fitted or top-dose-only effect, or another doubt; inactive = flat fitted curve, though single readings scatter.

Columns and labels:
[1] = AP1 Signaling Pathway (AID 357); conditions: ME-180 AP-1-bla reporter, EGF-induced, beta-lactamase ratio, 5 h; at 17.2 µM (top of the series) unless noted;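 also: ME-180 reporter cells stimulated with EGF at its EC50 level; % is scaled to controls: 0 for no effect and ±100 for the full control effect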
Outline: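 Titration-series screen for positive or negative modulators of EC50 EGF-induced signaling in ME-180 cells carrying an AP-1-driven beta-lactamase reporter. After 5 hours at 37 degrees Celsius, CCF4 460nm/530nm emission ratio gave %Activity; AC50 values derived.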

[2] = Stat Signaling Pathway (AID 446); conditions: ME-180 SIE beta-lactamase reporter, IL-6 stimulated, 5 h; at 17.2 µM (top of the series) unless noted;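 also: ME-180 cervical cancer cells given 40 pM IL-6 alongside compound; SIE-controlled beta-lactamase reporter measured as 460/530 nm FRET emission ratio; % is scaled to controls: 0 for no effect and ±100 for the full control effect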
Outline: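 ME-180 cells carrying a SIE-driven beta-lactamase reporter are stimulated with 40 pM IL-6 for 5 h at 37C in the presence of compound. The 460/530 nm FRET substrate ratio is read after 2.5 h at RT. Data are normalised to 300 pM IL-6 and to 125 nM JAK inhibitor controls.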

[3] = target: Glucocorticoid receptor (Homo sapiens) (UniProt P04150); assay: GR-GFP Redistribution (AID 450;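 active = compounds whose dose series gives a full or clear partial fitted curve of increased nuclear translocation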; also: potency is read from the fitted curve at half-maximal effect)
Sequence of Glucocorticoid receptor (Homo sapiens) (P04150 whole entry, looked up): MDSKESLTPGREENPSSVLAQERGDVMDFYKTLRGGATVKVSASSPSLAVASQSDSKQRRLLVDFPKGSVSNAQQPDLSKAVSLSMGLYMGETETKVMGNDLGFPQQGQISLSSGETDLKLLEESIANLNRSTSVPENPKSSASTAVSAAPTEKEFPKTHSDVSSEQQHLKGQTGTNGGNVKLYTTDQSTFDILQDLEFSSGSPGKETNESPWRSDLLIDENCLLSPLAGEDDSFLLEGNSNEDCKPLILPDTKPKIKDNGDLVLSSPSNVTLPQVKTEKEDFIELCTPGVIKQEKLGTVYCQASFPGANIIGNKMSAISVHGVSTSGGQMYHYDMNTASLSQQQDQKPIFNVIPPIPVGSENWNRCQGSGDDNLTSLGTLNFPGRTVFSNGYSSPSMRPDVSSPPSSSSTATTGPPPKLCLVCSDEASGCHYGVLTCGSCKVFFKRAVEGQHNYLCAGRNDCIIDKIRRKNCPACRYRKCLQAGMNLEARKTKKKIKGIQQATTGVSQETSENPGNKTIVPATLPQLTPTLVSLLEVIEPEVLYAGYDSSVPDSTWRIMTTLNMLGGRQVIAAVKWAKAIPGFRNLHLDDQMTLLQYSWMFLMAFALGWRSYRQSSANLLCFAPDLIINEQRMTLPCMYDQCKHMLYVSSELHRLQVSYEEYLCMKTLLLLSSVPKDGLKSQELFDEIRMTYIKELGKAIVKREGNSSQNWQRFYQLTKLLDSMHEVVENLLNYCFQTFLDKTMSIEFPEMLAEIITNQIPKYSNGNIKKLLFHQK

C=CCNc1nnc(SC2CC(=O)N(c3ccc(OC)cc3)C2=O)s1 (configuration not stated)
inactive: activity change, negative = inhibition [1] -11.6% | activity, negative = inhibition [2] -1.82% | Potency [3] > 20.6 µM

CCOC(=O)C(C)Sc1nc(-c2cccs2)ccc1C#N (configuration not stated)
inactive: activity change, negative = inhibition [1] 7.21% | activity, negative = inhibition [2] -3.63% | Potency [3] > 20.6 µM

CCN(CC)CCNc1nc(-c2ccco2)c2c(c1C#N)CC(C)(C)OC2
inactive: activity change, negative = inhibition [1] 12.8% | activity, negative = inhibition [2] 14.7% | Potency [3] > 20.6 µM

CCOC(=O)C1CCN(c2nc3ccccc3nc2C(C#N)C(=O)OC(C)COC)CC1 (configuration not stated)
inactive: activity change, negative = inhibition [1] -6.33% | activity, negative = inhibition [2] -12.7% | Potency [3] > 20.6 µM

C=C1c2cc(OC)ccc2NC(=O)N1CC
inactive: activity change, negative = inhibition [1] 13.3% | activity, negative = inhibition [2] 1.02% | Potency [3] > 20.6 µM

COc1ccc(C(=O)Nc2cccnc2)cc1C(=O)Nc1cccnc1
inactive: activity change, negative = inhibition [1] 3.61% | activity, negative = inhibition [2] -4.76% | Potency [3] > 20.6 µM

CCCCCc1ccc(-c2ccc(=O)[nH]n2)cc1
inactive: activity change, negative = inhibition [1] 7.59% | activity, negative = inhibition [2] 13.6% | Potency [3] > 20.6 µM

CCOC(=O)c1ccc(N2C(=O)CC(Sc3nnc(C)s3)C2=O)cc1 (configuration not stated)
inactive: activity change, negative = inhibition [1] 6.1% | activity, negative = inhibition [2] 1.82% | Potency [3] > 20.6 µM

CCC12CN3CC(CC)(CN(C1)C3c1c(O)ccc3ccccc13)C2=O (configuration not stated)
inactive: activity change, negative = inhibition [1] 2.68% | activity, negative = inhibition [2] -7.82% | Potency [3] > 20.6 µM

O=C(c1ccccc1F)N1CCC(N2CCCCCC2)CC1
inactive: activity change, negative = inhibition [1] -3.96% | activity, negative = inhibition [2] 2.78% | Potency [3] > 20.6 µM

COCc1[nH]nc2c1C(c1ccc(OC)cc1)C(C#N)=C(N)O2 (configuration not stated)
inactive: activity change, negative = inhibition [1] 2.89% | activity, negative = inhibition [2] -11.4% | Potency [3] > 20.6 µM

Cc1ccc(S(=O)(=O)c2cc3c(=O)n4cccc(C)c4nc3n(CC3CCCO3)c2=N)cc1 (configuration not stated)
inactive: activity change, negative = inhibition [1] 2.16% | activity, negative = inhibition [2] 2.48% | Potency [3] > 20.6 µM

CC(C)COc1ccc(C(=O)OCCN2CCOCC2)c(O)c1
inactive: activity change, negative = inhibition [1] 1.3% | activity, negative = inhibition [2] 0.653% | Potency [3] > 20.6 µM

CCCCN(CCCC)C(=O)CSc1nnc2n(C)c(=O)c3c4c(sc3n12)CCCC4
inactive: activity change, negative = inhibition [1] -8.91% | activity, negative = inhibition [2] -16.8% | Potency [3] > 20.6 µM

CC(C)Sc1nc(N2CCCC2)c2c(c1C#N)CC(C)(C)OC2
inactive: activity change, negative = inhibition [1] -10.5% | activity, negative = inhibition [2] -9.04% | Potency [3] > 20.6 µM

Cc1c(O)c(CN2CCCCC2)cc2c3c(c(=O)oc12)CCC3
inactive: activity change, negative = inhibition [1] 6.76% | activity, negative = inhibition [2] -1.68% | Potency [3] > 20.6 µM

Cc1cc(Cn2ccnc2)c(C)cc1Cn1ccnc1
inactive: activity change, negative = inhibition [1] 0.168% | activity, negative = inhibition [2] 2% | Potency [3] > 20.6 µM

C=CCn1c(=O)c(C(=O)NCCN(CC)CC)c(O)c2ccccc21
inactive: activity change, negative = inhibition [1] 14.7% | activity, negative = inhibition [2] 8.32% | Potency [3] > 20.6 µM

Clc1ccc(-c2nnc3sc(Cc4cccs4)nn23)c(Cl)c1
inactive: activity change, negative = inhibition [1] -25% | activity, negative = inhibition [2] 12.6% | Potency [3] > 20.6 µM

COc1cc2c(C(=O)N3CCN(c4ccccc4)CC3)c(C)oc2cc1Br
inactive: activity change, negative = inhibition [1] 3.59% | activity, negative = inhibition [2] -12.8% | Potency [3] > 20.6 µM

Cc1ccc(OCC(=O)N2CCC(N3CCCCCC3)CC2)cc1
inactive: activity change, negative = inhibition [1] 3.92% | activity, negative = inhibition [2] 17.9% | Potency [3] > 20.6 µM

CC1(C)Cc2c(C#N)c(N3CCOCC3)nc(-c3ccccc3)c2CO1
inactive: activity change, negative = inhibition [1] -10.7% | activity, negative = inhibition [2] 6.12% | Potency [3] > 20.6 µM

CC1(C)Cc2nc(NCCCO)c(C#N)cc2CO1
inactive: activity change, negative = inhibition [1] -6.96% | activity, negative = inhibition [2] 7.31% | Potency [3] > 20.6 µM

C=CCOn1c(=O)c(-c2cc3ccccc3o2)[n+]([O-])c2ccccc21
inactive: activity change, negative = inhibition [1] -28.9% | activity, negative = inhibition [2] -8.42% | Potency [3] > 20.6 µM

COc1ccc(-c2oc3ncn4nc(COc5ccccc5)nc4c3c2-c2ccc(OC)cc2)cc1
inactive: activity change, negative = inhibition [1] -11.5% | activity, negative = inhibition [2] 4.11% | Potency [3] > 20.6 µM

CCCN(CCC)C(=O)CC(c1ccc(F)cc1)c1ccco1 (configuration not stated)
inactive: activity change, negative = inhibition [1] 13% | activity, negative = inhibition [2] -3.11% | Potency [3] > 20.6 µM

CCCCc1cc(=O)oc2c(CN(C)C)c(O)c(Cl)cc12
inactive: activity change, negative = inhibition [1] -6.67% | activity, negative = inhibition [2] 14.1% | Potency [3] > 20.6 µM

CCCCNC(=O)C(C#N)c1nc2ccccc2nc1N1CCN(Cc2ccc3c(c2)OCO3)CC1 (configuration not stated)
inactive: activity change, negative = inhibition [1] -18.8% | activity, negative = inhibition [2] -8.12% | Potency [3] > 20.6 µM

CC(C)c1nc2sc3c(c2c(=O)o1)CCCC3
inactive: activity change, negative = inhibition [1] -7.93% | activity, negative = inhibition [2] 2.63% | Potency [3] > 20.6 µM

C[C@]12CC[C@@H]3c4ccc(O)cc4C(=O)C[C@H]3[C@@H]1CC[C@@H]2O
inactive: activity change, negative = inhibition [1] 0.317% | activity, negative = inhibition [2] -2.37% | Potency [3] > 20.6 µM

CC(C)CSc1nc(N2CCOCC2)c2c(c1C#N)CC(C)(C)SC2
inactive: activity change, negative = inhibition [1] -7.32% | activity, negative = inhibition [2] 2.55% | Potency [3] > 20.6 µM

O=c1[nH]c(=O)n(Cc2ccco2)c2c1C(C(F)(F)F)(C(F)(F)F)N=C(c1ccco1)N2
inactive: activity change, negative = inhibition [1] 3.52% | activity, negative = inhibition [2] -26.4% | Potency [3] > 20.6 µM

CC1(C)Cc2c(c(N3CCCCC3)[nH]c(=S)c2C#N)CS1
inactive: activity change, negative = inhibition [1] 3.57% | activity, negative = inhibition [2] -3.22% | Potency [3] > 20.6 µM

Cc1nc2c(c(=O)n1CC1CCCO1)c1nc3ccccc3nc1n2Cc1ccc2c(c1)OCO2 (configuration not stated)
inactive: activity change, negative = inhibition [1] 1.65% | activity, negative = inhibition [2] -13.4% | Potency [3] > 20.6 µM
